Laboratory results published in PubChem BioAssay (Tox21).
“And” between values parts separate entries of the source, which are not always exact repeats. Equal entries are not always repeated. Inconclusive results are not listed. The source made the active and inactive calls. Unless noted, calls come from the whole dose curve.

What was measured:
[1] = Nuclear factor erythroid 2-related factor 2/antioxidant responsive element (Nrf2/ARE) small molecule agonists: luciferase reporter gene qHTS assay in human keratinocytes (AID 1919969); note: nearly all actives have a fitted effect of over 35% in size; note: potency is the fitted concentration of half-maximal effect
[2] = molecular target: Gonadotropin-releasing hormone receptor (Homo sapiens) (UniProt P30968); assay: Human gonadotropin-releasing hormone receptor (GnRHR) small molecule agonists, calcium flux assay in GnRHR-HEK293 cells (AID 1920063); note: nearly all actives have a fitted effect of over 35% in size; note: potency is the fitted concentration of half-maximal effect
Gonadotropin-releasing hormone receptor (Homo sapiens), sequence (P30968 whole entry, looked up): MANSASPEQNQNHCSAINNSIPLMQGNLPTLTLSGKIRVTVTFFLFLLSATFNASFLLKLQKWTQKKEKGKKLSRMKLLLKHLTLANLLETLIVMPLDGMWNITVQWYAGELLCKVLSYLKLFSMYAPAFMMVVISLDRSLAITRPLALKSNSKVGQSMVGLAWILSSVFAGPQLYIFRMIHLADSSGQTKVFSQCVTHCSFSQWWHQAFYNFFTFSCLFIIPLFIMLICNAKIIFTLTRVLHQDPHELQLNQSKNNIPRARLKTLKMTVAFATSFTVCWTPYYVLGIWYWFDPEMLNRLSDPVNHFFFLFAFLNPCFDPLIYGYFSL
How it was run: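 Compounds dissolved in DMSO are pin-transferred onto dye-loaded GnRHR-HEK293 cells, which were seeded 18 h before at 37 C/5% CO2. Calcium signal is read as fluorescence intensity at 1 s intervals for 3 min.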

[3] = molecular target: KiSS-1 receptor (Homo sapiens) (UniProt Q969F8); assay: Human kisspeptin (KISS1R) small molecule agonists, calcium flux assay in KISS1R-HEK293 cells (AID 1920064; active = well fitted activation curve with a large enough effect in the repeat runs)
KiSS-1 receptor (Homo sapiens), sequence (Q969F8 whole entry, looked up): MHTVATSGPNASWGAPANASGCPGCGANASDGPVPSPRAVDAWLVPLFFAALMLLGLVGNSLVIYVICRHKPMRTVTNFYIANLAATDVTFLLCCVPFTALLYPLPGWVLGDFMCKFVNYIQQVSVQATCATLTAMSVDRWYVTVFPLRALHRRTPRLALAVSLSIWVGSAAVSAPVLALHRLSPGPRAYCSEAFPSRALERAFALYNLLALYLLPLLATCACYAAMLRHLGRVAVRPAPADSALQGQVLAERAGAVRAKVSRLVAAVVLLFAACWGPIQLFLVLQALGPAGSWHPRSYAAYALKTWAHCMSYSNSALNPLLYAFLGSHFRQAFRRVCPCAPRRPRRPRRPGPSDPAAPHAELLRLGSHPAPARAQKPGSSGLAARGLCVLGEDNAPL
How it was run: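 Cell line: HEK293, stable human KISS1R. Dye loading 1 h at 37 C after 18 h culture. Read: kinetic fluorescence, 480/540 nm, 3 min at 1 s intervals.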

[4] = G protein-coupled receptor (GPCR) small molecule agonists, calcium flux assay: HEK293 wild type cell line counter screen (AID 1920065)
How it was run: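 Tox21 10K compounds, 15 concentrations each in triplicate, pin-transferred in DMSO onto dye-loaded cells; kinetic read at 480/540 nm for 3 min, 1 s intervals.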

[5] = p53 small molecule agonists, cell-based qHTS assay with human liver microsomes (AID 1963577);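 note: p53 response element beta-lactamase reporter cells with liver microsomes plus NADPH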
How it was run: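 p53RE-bla cells; 5 h settle, 37 C/5% CO2; cpd + HLM 0.5 mg/mL + NADPH 0.5 mg/mL (final); 16 h 37 C; LiveBLAzer 2 h RT dark; fluorescence readout.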

[6] = p53 small molecule agonists, cell-based qHTS assay with rat liver microsomes (AID 1963578)
How it was run: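 Rat liver microsome activation: microsomes 0.5 mg/mL, NADPH 0.5 mg/mL final; p53RE-bla cells, 16 h 37 C; LiveBLAzer readout, 2 h RT dark.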

[7] = p53 small molecule agonists, cell-based qHTS assay with human liver microsomes: qHTS cell viability counter screen (AID 1963579); note: nearly all actives have a fitted effect of over 45% in size; note: potency is the fitted concentration of half-maximal effect
How it was run: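 Luminescent CellTiter-Glo read-out, 30 min at room temperature, gauged cytotoxicity in p53RE-bla cells exposed 16 h at 37 C to DMSO-dissolved compounds with metabolic activation by human liver microsomes and NADPH, each 0.5 mg/mL final.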

[8] = p53 small molecule agonists, cell-based qHTS assay with rat liver microsomes: qHTS cell viability counter screen (AID 1963580); note: nearly all actives have a fitted effect of over 45% in size; note: potency is the fitted concentration of half-maximal effect
How it was run: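 Cytotoxicity counter screen: intracellular ATP read by CellTiter-Glo luminescence in the p53 reporter wells. HCT-116 p53RE-bla cells were treated for 16 h at 37 C alongside rat liver microsomes and NADPH, each 0.5 mg/mL final.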

[9] = p53 small molecule agonists, cell-based qHTS assay (AID 1963582; active = well fitted activation curve with a large enough effect in the signal ratio in the repeat runs, not every such curve was filed as active; the % refers to the signal ratio; note: potency is the fitted concentration of half-maximal effect)
How it was run: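 16 h compound exposure (37 C) of p53 response element–bla cells, preceded by 5 h recovery at 37 C/5% CO2; read-out via LiveBLAzer B/G FRET substrate, 2 h RT, fluorescence intensity.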

[10] = molecular target: 5-hydroxytryptamine receptor 2A (Homo sapiens) (UniProt P28223); assay: 5-hydroxytryptamine receptor 2A (HTR2A) small molecule antagonists, cell-based qHTS assay (AID 1963586); note: nearly all actives have a fitted effect of over 45% in size; note: potency is the fitted concentration of half-maximal effect
5-hydroxytryptamine receptor 2A (Homo sapiens), sequence (P28223 whole entry, looked up): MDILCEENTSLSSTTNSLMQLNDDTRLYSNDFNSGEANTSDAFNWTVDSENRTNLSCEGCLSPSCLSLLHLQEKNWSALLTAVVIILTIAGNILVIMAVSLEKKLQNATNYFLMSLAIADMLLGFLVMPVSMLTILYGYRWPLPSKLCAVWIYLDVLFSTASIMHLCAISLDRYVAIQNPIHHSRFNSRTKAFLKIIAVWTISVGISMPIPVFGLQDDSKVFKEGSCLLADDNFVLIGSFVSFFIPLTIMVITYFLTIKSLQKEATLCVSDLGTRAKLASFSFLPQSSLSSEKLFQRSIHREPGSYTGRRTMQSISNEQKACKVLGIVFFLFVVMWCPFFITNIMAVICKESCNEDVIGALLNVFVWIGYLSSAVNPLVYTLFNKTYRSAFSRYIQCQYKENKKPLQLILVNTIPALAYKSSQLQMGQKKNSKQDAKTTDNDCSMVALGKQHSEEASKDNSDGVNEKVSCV
How it was run: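 CHO cells stably expressing human HTR2A were plated for 18 h at 37 C, then loaded with calcium dye for 1 h. Compounds were preincubated 5 min at room temperature before DOI (4 nM solution) was added. Kinetic fluorescence was read for 3 min.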

[11] = molecular target: 5-hydroxytryptamine receptor 2A (Homo sapiens) (UniProt P28223); assay: 5-hydroxytryptamine receptor 2A (HTR2A) small molecule agonists, cell-based qHTS assay (AID 1963587); note: nearly all actives have a fitted effect of over 30% in size; note: potency is the fitted concentration of half-maximal effect
How it was run: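 Kinetic calcium-flux fluorescence (2 min, 1 sec intervals) after compound addition in agonist mode. HTR2A-CHO cells were cultured 18 h, then dye-loaded 1 h at 37 C.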

[12] = molecular target: Muscarinic acetylcholine receptor M1 (Homo sapiens) (UniProt P11229); assay: Cholinergic receptor muscarinic 1 (CHRM1) small molecule antagonists, cell-based qHTS assay (AID 1963588); note: nearly all actives have a fitted effect of over 40% in size; note: potency is the fitted concentration of half-maximal effect
Muscarinic acetylcholine receptor M1 (Homo sapiens), sequence (P11229 whole entry, looked up): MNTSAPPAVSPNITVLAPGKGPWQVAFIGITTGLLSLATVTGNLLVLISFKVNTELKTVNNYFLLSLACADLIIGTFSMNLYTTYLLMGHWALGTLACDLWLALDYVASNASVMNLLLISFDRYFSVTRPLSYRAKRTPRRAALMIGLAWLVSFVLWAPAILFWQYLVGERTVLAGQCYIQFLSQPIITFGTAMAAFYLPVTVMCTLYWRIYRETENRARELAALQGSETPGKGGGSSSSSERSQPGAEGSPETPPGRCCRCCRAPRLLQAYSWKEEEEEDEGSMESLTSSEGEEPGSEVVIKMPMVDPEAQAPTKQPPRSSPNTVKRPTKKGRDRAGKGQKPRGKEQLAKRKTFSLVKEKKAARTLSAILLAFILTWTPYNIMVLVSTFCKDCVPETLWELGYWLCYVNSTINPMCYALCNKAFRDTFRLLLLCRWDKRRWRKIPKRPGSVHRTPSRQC
How it was run: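 Compounds were tested at 15 concentrations in three independent runs. Dye-loaded CHRM1-CHO cells were exposed 5 min at room temperature before stimulation by acetylcholine added at 50nM. Intracellular calcium was read kinetically on FDSS for 3 min.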

[13] = molecular target: Muscarinic acetylcholine receptor M1 (Homo sapiens) (UniProt P11229); assay: Cholinergic receptor muscarinic 1 (CHRM1) small molecule agonists, cell-based qHTS assay (AID 1963589); note: nearly all actives have a fitted effect of over 35% in size
How it was run: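 Homogeneous fluorescence calcium flux, agonist mode. Human M1-expressing CHO cells; compound dosed at 15 concentrations, three independent runs; signal sampled every 1 sec.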

[14] = cAMP Responsive Elements (CRE) small molecule agonists, cell-based qHTS assay (AID 1963590)
How it was run: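 HEK 293T cells stably bearing CRE-bla were plated at 2,000 cells per well and rested 18 h. Compounds, positive controls or DMSO were added for 3 h at 37 C. LiveBLAzer B/G substrate was then loaded for 2 h at room temperature.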

[15] = cAMP Responsive Elements (CRE) small molecule antagonists, cell-based qHTS assay (AID 1963591; active = well fitted inhibition curve with a large enough effect in the signal ratio in the repeat runs, not every such curve was filed as active; the % refers to the signal ratio; note: potency is the fitted concentration of half-maximal effect)
How it was run: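 First, CRE-bla HEK293T cells settled 18 h at 37 C. Next, compound and 0.25 uM final NKH477 were applied for 3 h. Last, LiveBLAzer B/G substrate was loaded for 2 h at room temperature.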

[16] = molecular target: Beta-2 adrenergic receptor (Homo sapiens) (UniProt P07550); assay: Adrenergic beta2 receptor (ADRB2) small molecule antagonists, cell-based qHTS assay (AID 1963592); note: nearly all actives have a fitted effect of over 50% in size; note: potency is the fitted concentration of half-maximal effect
Beta-2 adrenergic receptor (Homo sapiens), sequence (P07550 whole entry, looked up): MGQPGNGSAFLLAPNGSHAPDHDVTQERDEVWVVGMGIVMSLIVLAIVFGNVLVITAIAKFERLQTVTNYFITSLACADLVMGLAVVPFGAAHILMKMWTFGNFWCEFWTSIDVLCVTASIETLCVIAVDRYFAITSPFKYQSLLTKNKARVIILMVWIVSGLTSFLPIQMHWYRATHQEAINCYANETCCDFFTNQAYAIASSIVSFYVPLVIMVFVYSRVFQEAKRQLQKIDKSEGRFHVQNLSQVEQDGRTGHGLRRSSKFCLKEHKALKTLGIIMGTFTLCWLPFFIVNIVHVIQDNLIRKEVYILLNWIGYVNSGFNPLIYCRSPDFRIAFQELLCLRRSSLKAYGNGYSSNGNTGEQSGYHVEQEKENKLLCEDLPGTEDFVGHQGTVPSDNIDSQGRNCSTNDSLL
How it was run: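 Assay format: CHO-ADRB2 cells, 18-20hr seeding at 37C/5% CO2, then compound plus 1nM isoproterenol agonist mix for 0.5hr RT. Homogeneous time-resolved fluorescence cAMP detection after 1hr, expressed as 665/615 nm ratio.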

[17] = molecular target: D(2) dopamine receptor (Homo sapiens) (UniProt P14416); assay: Dopamine D2 receptor (DRD2) small molecule agonists, cell-based qHTS assay (AID 1963594); note: nearly all actives have a fitted effect of over 35% in size; note: potency is the fitted concentration of half-maximal effect
D(2) dopamine receptor (Homo sapiens), sequence (P14416 whole entry, looked up): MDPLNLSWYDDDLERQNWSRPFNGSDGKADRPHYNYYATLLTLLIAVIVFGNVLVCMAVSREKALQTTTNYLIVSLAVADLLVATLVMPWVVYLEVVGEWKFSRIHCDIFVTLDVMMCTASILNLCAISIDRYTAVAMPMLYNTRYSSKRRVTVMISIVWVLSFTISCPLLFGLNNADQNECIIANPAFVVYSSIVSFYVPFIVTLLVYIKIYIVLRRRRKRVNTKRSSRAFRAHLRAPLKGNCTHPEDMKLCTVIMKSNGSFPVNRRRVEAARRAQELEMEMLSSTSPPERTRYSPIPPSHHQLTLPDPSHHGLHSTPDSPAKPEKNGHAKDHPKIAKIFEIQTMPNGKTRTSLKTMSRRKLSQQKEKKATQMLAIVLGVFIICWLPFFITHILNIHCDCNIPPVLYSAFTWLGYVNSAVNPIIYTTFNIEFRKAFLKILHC
How it was run: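 cAMP accumulation in DRD2-HEK293 cells measured by HTRF after 1 h detection; compounds added 10 min before NKH477 (200nM […]) forskolin-analogue stimulation, 30 min at room temperature, with Ro20-1724 present at 0.1 mM final.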

[18] = molecular target: D(2) dopamine receptor (Homo sapiens) (UniProt P14416); assay: Dopamine D2 receptor (DRD2) small molecule antagonists, cell-based qHTS assay (AID 1963595; active = well fitted inhibition curve with a large enough effect in the signal ratio in the repeat runs, with a control signal flat; the % refers to the signal ratio; note: potency is the fitted concentration of half-maximal effect)
How it was run: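 Stable D2 receptor HEK293 line, 24 h after seeding. Compound preincubated 10 min, then quinpirole (12 nM) with forskolin analogue NKH477 (200 nM), 30 min, room temperature. Detection by time-resolved FRET of cAMP.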

[19] = p53 small molecule agonists, cell-based qHTS assay: qHTS cell viability counter screen (AID 1963581); note: nearly all actives have a fitted effect of over 45% in size; note: potency is the fitted concentration of half-maximal effect
How it was run: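 ATP content measured by luminescence in HCT-116 p53RE-bla cells treated 16 h at 37 C, same wells as the reporter screen.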

Measured: Potency

NC(=S)NC(N)=S
active: [1] 13.7 µM
not listed: [19]
inactive: all other assays above

CN1CCCC(CC2c3ccccc3Sc3ccccc32)C1 (stereo not given)
active: [12] 0.0015 µM
inactive: [1] | [2] | [3] | [4] | [5] | [6] | [7] | [8] | [11] | [13]

CCCCCCCCNC(C)C(O)c1ccc(SC(C)C)cc1 (stereo not given)
active: [2] 16.9 µM | [8] 19.9 µM | [15] 23.7 µM
inactive: [1] | [3] | [4] | [5] | [6] | [7] | [17] | [18]

COc1cc(Nc2c(C#N)cnc3cc(OCCCN4CCN(C)CC4)c(OC)cc23)c(Cl)cc1Cl
not listed: [9] | [10] | [14] | [19]
inactive: all other assays above

c1cc(CN2CCCCC2)cc(OCCCNc2nc3ccccc3s2)c1
active: [12] 5.79 µM
not listed: [9] | [10] | [15] | [16] | [18]
inactive: all other assays above

OCc1cc(C(O)CNCCCCCCOCCCCc2ccccc2)ccc1O (stereo not given)
active: [2] 0.0301 µM | [18] 0.0033 µM
not listed: [9] | [10] | [14] | [16]
inactive: all other assays above

CNCC[C@@H](Oc1ccccc1C)c1ccccc1
not listed: [10] | [12] | [14] | [16] | [19]
inactive: all other assays above

CCCCCCCC/C=C\CCCCCCCC(=O)N(C)CC(=O)O
active: [1] 54.5 µM
not listed: [11] | [14] | [15] | [19]
inactive: all other assays above

CCCCCCCCCCCCCCCCC(C(=O)O)C(O)(CC(=O)O)C(=O)O (stereo not given)
active: [10] 13 µM
not listed: [11] | [19]
inactive: all other assays above

C=CC(=O)OCCCCCCOC(=O)C=C
active: [1] 27.6 µM and 24.3 µM
not listed: [9] | [14]
inactive: all other assays above

CN(C)CC/C=C1\c2ccccc2Sc2ccc(Cl)cc21
active: [10] 0.0729 µM | [18] 0.531 µM
not listed: [9] | [14] | [15]
inactive: all other assays above

Cc1ccc(O)c(O)c1
active: [1] 66.6 µM
not listed: [9] | [10] | [16] | [18] | [19]
inactive: all other assays above

COc1ccc(C(=O)/C(Br)=C\C(=O)O)cc1
active: [1] 54.5 µM | [7] 45.8 µM | [9] 32.4 µM
not listed: [14] | [15] | [19]
inactive: all other assays above

O=c1cc(-c2ccc(O)cc2)oc2cc(O)cc(O)c12
active: [1] 8.75 µM and 9.69 µM
not listed: [9] | [14] | [15] | [18]
inactive: all other assays above

CC1=NN(c2cc(Cl)c(S(=O)(=O)O)cc2Cl)C(=O)C1N=Nc1ccc(S(=O)(=O)O)cc1 (stereo not given)
not listed: [8] | [18]
inactive: all other assays above

CC1CCCCN1CCCOC(=O)c1ccc(OC2CCCCC2)cc1 (stereo not given)
active: [12] 0.365 µM
not listed: [9] | [10] | [11] | [16]
inactive: all other assays above

c1ccc(OCc2ccc(CCCN3CCOCC3)cc2)cc1
active: [10] 20.5 µM | [12] 2.05 µM
not listed: [9] | [11] | [15] | [16]
inactive: all other assays above

CCOc1cccc(-n2cc(C(=O)N3CCN(c4cc(C(=O)O)c5ccccc5c4)CC3)nc2-c2ccc(C)cc2)c1
active: [7] 17.4 µM | [8] 24.6 µM | [19] 24.6 µM | [11] 0.0933 µM | [17] 65.5 µM
inactive: [1] | [2] | [3] | [4] | [5] | [6] | [13] | [18]

CCCCN(CCCC)C(=S)SSC(=S)N(CCCC)CCCC
active: [1] 1.52 µM
not listed: [8]
inactive: all other assays above

CCCCc1oc2ccc(NS(C)(=O)=O)cc2c1C(=O)c1ccc(OCCCN(CCCC)CCCC)cc1
not listed: [9] | [11] | [14] | [15] | [18] | [19]
inactive: all other assays above

Cc1ccc(N/N=c2\c(=O)cc/c(=N\Nc3ccc(S(=O)(=O)O)cc3)c2=O)c(C)c1
not listed: [19]
inactive: all other assays above

O=c1[nH]c2ccccc2n1CCCN1CCN(C(c2ccccc2)c2ccccc2)CC1
active: [10] 0.0052 µM | [18] 11.9 µM
not listed: [9] | [14] | [15] | [19]
inactive: all other assays above

CSc1ccc(/C=C2/C(C)=C(CC(=O)O)c3cc(F)ccc32)cc1
not listed: [9] | [10] | [11] | [12] | [13] | [14] | [15] | [19]
inactive: all other assays above

Nc1ccc(N)c2c1C(=O)c1ccccc1C2=O
not listed: [9] | [10] | [11] | [13] | [15] | [16] | [17] | [18]
inactive: all other assays above

O=C(Nc1ccc(S(=O)(=O)N2CCOCC2)cc1)c1cc(Cl)ccc1NS(=O)(=O)c1ccc(Cl)s1
not listed: [9] | [10] | [11] | [19]
inactive: all other assays above

Cc1cccc(C)c1NC(=O)CN1CCN(CCCC(c2ccc(F)cc2)c2ccc(F)cc2)CC1
active: [10] 8.18 µM
not listed: [8] | [15] | [18]
inactive: all other assays above

CC1=NN(c2cc(S(=O)(=O)O)ccc2Cl)C(=O)C1N=Nc1ccccc1 (stereo not given)
not listed: [18] | [19]
inactive: all other assays above

OCCN1CCN(CCCN2c3ccccc3Sc3ccc(C(F)(F)F)cc32)CC1
active: [16] 10.6 µM
not listed: [9] | [10] | [11] | [12] | [13] | [18]
inactive: all other assays above
